Inconclusive results are not listed. Entries that show only a call come without a potency. Unmarked numbers belong to inactive results. Active and inactive are the calls of the source. The call rests on the fitted dose curve; in most records, active means well fitted curve in the direction sought with a large enough effect; inconclusive means small, poorly fitted or top-dose-only effect, or another doubt; inactive means no such curve, though single readings can be large; an effect the other way counts as inactive or inconclusive.
Key:
[1] = biological target: Cellular tumor antigen p53 (Homo sapiens) (UniProt P04637); experiment: Primary qHTS for small molecule compounds that upregulate eGFP-tagged delta133p53alpha (in N-terminal) cells. (AID 2060322); conditions: NCI-H358 eGFP-delta133p53alpha fluorescence, 24 h; activation: active compounds read high; further: nearly all actives have a fitted effect of over 75% in size; further: potency means the concentration at half of the fitted maximal effect; on activation: series mostly up to about 56 µM
Method in brief: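 NCI-H358 cells pre-induced 24 h with 10 ng/ml doxycycline to express N-terminal eGFP-delta133p53alpha, then dosed 24 h at 37C without doxycycline; fixed, Hoechst-stained, GFP intensity by laser scanning cytometry, normalized to DMSO (0%) and 57.5 uM 5-azacytidine (100%).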

[2] = biological target: Aldehyde dehydrogenase, mitochondrial (Homo sapiens) (UniProt P05091); experiment: qHTS for Inhibitors of the Aldehyde Dehydrogenase Family (ALDH2) Primary screen (AID 2061308); further: nearly all actives have a fitted effect of over 55% in size

Cellular tumor antigen p53 (Homo sapiens), sequence (P04637 whole entry, looked up): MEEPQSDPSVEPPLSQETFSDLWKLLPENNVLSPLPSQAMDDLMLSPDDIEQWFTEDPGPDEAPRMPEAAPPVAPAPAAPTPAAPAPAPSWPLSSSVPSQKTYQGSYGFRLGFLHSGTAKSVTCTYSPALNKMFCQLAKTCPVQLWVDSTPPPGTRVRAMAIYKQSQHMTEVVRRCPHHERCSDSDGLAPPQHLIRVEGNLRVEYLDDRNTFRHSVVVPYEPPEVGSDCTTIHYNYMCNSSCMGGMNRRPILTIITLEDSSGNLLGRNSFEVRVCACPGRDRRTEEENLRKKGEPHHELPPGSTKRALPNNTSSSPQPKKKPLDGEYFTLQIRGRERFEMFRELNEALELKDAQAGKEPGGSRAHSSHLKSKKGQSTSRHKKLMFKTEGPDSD

Compound	activation [1]	Potency [2]	Potency [1]
COc1ccc([C@@H]2OC[C@H]3[C@@H]2CO[C@@H]3c2ccc(OC3OC(CO)C(O)C(O)C3O)c(OC)c2)cc1OC (some centres undefined)	10.7%	inactive	
COc1ccc(C)c2sc(NC(=O)c3ccncc3)nc12	-15.7%	inactive	
COc1cc(C2c3cc4c(c(O)c3CC(CO)C2C(=O)O)OCO4)cc(OC)c1O (centres undefined)	9.82%	inactive	
CC(=O)N1CCc2ccc(O)c(OC3OC(COC4OCC(O)(CO)C4O)C(O)C(O)C3O)c2C1Cc1ccc(O)cc1 (centres undefined)	-0.763%	inactive	
O=C(CC1CC(c2ccc(F)cc2F)=NO1)N1CCOCC1 (centres undefined)	1.43%	inactive	
CC1(C)CC2C=C(C(=O)O)C3COC(=O)C(O)(CO)C23C1 (centres undefined)	-13%	inactive	
C(#Cc1nc2ncccc2nc1OCCN1CCCC1)c1ccccc1		inactive	6.75 µM (active)
O=C(/C=C/c1ccc(O)c(O)c1)OC[C@H]1O[C@@H](OC2CCCCC2O)[C@H](O)[C@@H](O)[C@@H]1O (some centres undefined)	-3.05%	inactive	
C=C1CCC2(C(=O)OC3OC(CO)C(O)C(O)C3O)CCC3(C)C(=CCC4C5(C)CCC(OC6OC(CO)C(OC7OC(C)C(O)C(O)C7O)C(OC7OCC(O)C(O)C7O)C6O)C(C)(C)C5CCC43C)C2C1 (centres undefined)	14.3%	inactive	
Fc1ccc2nc(CCC#Cc3ccccn3)cn2c1	2.68%	inactive	
COc1cc(C(=O)OC[C@H]2O[C@@H](OC(C)(C)C(=O)O)[C@H](O)[C@@H](O)[C@@H]2O)cc(OC)c1O	-29.5%	inactive	
C=C1CC[C@H]2[C@@](C)(CCC(O)[C@@]2(C)CO)[C@@H]1C/C=C(/C(=O)O)C(O)CO (some centres undefined)	-16.1%	inactive	
CC1(O)CCC2C(C(=O)O)=COC(OC3OC(CO)C(O)C(O)C3OC(=O)/C=C/c3ccc(O)cc3)C21 (centres undefined)	-16%	inactive	
OCCc1ccc(O[C@@H]2O[C@H](CO)[C@@H](O)[C@H](O)[C@H]2O)c(O)c1	8.93%	inactive	
CC/C=C\C(O)C(O)C1=C(C)C(=O)C2(O1)C(=O)NC(OC)(C(=O)c1ccccc1)C2O (centres undefined)	0.763%	inactive	
COc1c2cc(c(O[C@@H]3O[C@H](CO)[C@@H](O)[C@H](O)[C@H]3O)c1OC)CCCCC(O)CCc1ccc(O)c-2c1 (some centres undefined)	8.93%	inactive	
CC1=CC2C(CC1OC1OC(CO)C(O)C(O)C1O)C(C)CC(=O)C2C(C)C (centres undefined)	4.58%	inactive	
COC(=O)C[C@H]1[C@]2(C)C3=C(C)[C@H](c4ccoc4)C[C@H]3O[C@@H]2[C@H](OC(C)=O)C2[C@](C)(C(=O)OC)C=CC(=O)[C@@]21C (some centres undefined)	11.6%	inactive	
COC(=O)C1=COC(O[C@@H]2O[C@H](CO)[C@@H](O)[C@H](O)[C@H]2O)C2C(C)C(=O)CC12 (some centres undefined)	-1.53%	inactive	

Compound	activation [1]	Potency [2]	Potency [1]
C[C@@H](OC(=O)/C=C/c1ccc(O)cc1)C1=C[C@]2(C=C[C@@H]3C(C(=O)O)=CO[C@@H](O[C@@H]4O[C@H](CO[C@@H]5O[C@H](CO)[C@@H](O)[C@H](O)[C@H]5O)[C@@H](O)[C@H](O)[C@H]4O)[C@@H]32)OC1=O	-5.34%	inactive	
COC(=O)C1=COC(O[C@@H]2O[C@H](CO)[C@@H](O)[C@H](O)[C@H]2O)/C(=C\COC(=O)/C=C/c2ccccc2)C1CC(=O)OCCc1ccc(O)cc1 (some centres undefined)	-0.763%	inactive	
C=C1[C@H]2[C@H](O[C@@H]3O[C@H](COC(=O)/C=C/c4cc(OC)c(O)c(OC)c4)[C@@H](O)[C@H](O)[C@H]3O)OC=C(C(=O)O)[C@H]2C[C@@H]1O	-10.7%	inactive	
COc1cc2c(cc1O)C1(Cc3ccc4c(c3C1O)OCO4)[N+](C)([O-])CC2 (centres undefined)	-8.04%	inactive	
C/C=C1/[C@H](O[C@@H]2O[C@H](CO)[C@@H](O)[C@H](O)[C@H]2O)OC=C(C(=O)OC)[C@H]1CC(=O)OCCc1ccc(OC(=O)C[C@@H]2C(C(=O)OC)=CO[C@@H](O[C@@H]3O[C@H](CO)[C@@H](O)[C@H](O)[C@H]3O)/C2=C/C)cc1	-7.14%	inactive	
COc1cc(C2Oc3c(OC)cc(/C=C/C(=O)OC[C@H]4O[C@@H](OC(C)(C)C(=O)O)[C@H](O)[C@@H](O)[C@@H]4O)cc3C2CO)ccc1O (some centres undefined)	-9.16%	inactive	
CC1=CC(=O)CC(C)(C)C1(O)CCC(C)O (centres undefined)	0.893%	inactive	
C=CCC1=C[C@]2(OC)[C@H](C)[C@@H](c3ccc(O)c(OC)c3)O[C@]2(OC)CC1=O	-15.2%	inactive	
OC[C@H]1O[C@@H](Oc2cc(O)cc(-c3cc4ccc(O[C@@H]5O[C@H](CO)[C@@H](O)[C@H](O)[C@H]5O)cc4o3)c2)[C@H](O)[C@@H](O)[C@@H]1O	-14.3%	inactive	
C=CC1C(OC2OC(CO)C(O)C(O)C2O)OC=C(C(=O)OC)C1CC1CC(=O)CC(CCc2ccc(O)cc2)O1 (centres undefined)	19.6%	inactive	
CNCc1cc(-c2ccccc2F)n(S(=O)(=O)c2cccnc2)c1	12.5%	inactive	
CN1CCCC1Cc1c[nH]c2ccc(CCS(=O)(=O)c3ccccc3)cc12 (centres undefined)	24.3%	inactive	
COc1cc(N2CCC(N3CCN(C)CC3)CC2)ccc1Nc1ncc(Cl)c(-c2c[nH]c3ccccc23)n1		inactive	8.49 µM (active)
COc1cc(/C=C/C(=O)OC[C@H]2O[C@@H](OC3CC(C)=C(C(=O)O)C(C)(C)C3)[C@H](O)[C@@H](O)[C@@H]2O)cc(OC)c1O (some centres undefined)	-16.8%	inactive	
OC[C@H]1O[C@@H](OCCc2ccccc2)[C@H](O[C@@H]2OC[C@](O)(CO)[C@H]2O)[C@@H](O)[C@@H]1O	-4.58%	inactive	
COc1cc(C(CO)C(OC2OC(CO)C(O)C(O)C2O)c2ccc(O)c(OC)c2)ccc1O (centres undefined)	20.5%	inactive	
CC1CC2OCC3(O)CCC(O)C(C14CC(c1ccoc1)OC4=O)C23CO (centres undefined)	-6.11%	inactive	
COc1cc(/C=C/CO[C@@H]2O[C@H](CO)[C@@H](O)[C@H](O)[C@H]2O)cc(OC)c1O[C@@H]1O[C@H](CO)[C@@H](O)[C@H](O)[C@H]1O	0.893%	inactive	
COc1cc(/C=C/C(=O)O[C@H]2[C@H](O)[C@@H](CO)O[C@@]2(CO)O[C@H]2O[C@H](CO)[C@@H](O)[C@H](O)[C@H]2O)ccc1O	16%	inactive	

Compound	activation [1]	Potency [2]	Potency [1]
CC1=CC(=O)CC(C)(C)C1/C=C/C(C)O[C@@H]1O[C@H](CO)[C@@H](O)[C@H](O)[C@H]1O[C@@H]1OC[C@](O)(CO)[C@H]1O (some centres undefined)	-2.68%	inactive	
C=C(C)Cn1c(SCC(=O)c2cccs2)nc2sc3c(c2c1=O)CCCC3	-5.73%	inactive	
COc1cc(C2Oc3c(OC)cc(/C=C/C(=O)OC4CC(O)(C(=O)O)CC(O)C4O)cc3C2CO)ccc1O (centres undefined)	-32.8%	inactive	
CC[C@@H](Nc1c(Nc2cccc(C(=O)N(C)C)c2O)c(=O)c1=O)c1ccc(C)o1	-1.43%	inactive	
CC(C/C=C/C(C)(C)O)C1CCC(C)(O)C(O)C1 (centres undefined)	-11.5%	inactive	
COC(=O)c1c(CC=C(C)C)c(OC2OC(CO)C(O)C(O)C2O)c2ccccc2c1OC1OC(CO)C(O)C(O)C1O (centres undefined)	20.6%	inactive	
COc1cc(/C=C/C(=O)OC(C)(C)C(OC2OC(CO)C(O)C(O)C2O)C(=O)OCc2ccc(OC3OC(CO)C(O)C(O)C3O)cc2)ccc1O (centres undefined)	13.7%	inactive	
CNS(=O)(=O)c1ccccc1Nc1nc(Nc2ccc(N3CCN(C)CC3)cc2OC)ncc1Br		inactive	9.53 µM (active)
COc1cc(Nc2ccc([N+](=O)[O-])cc2C(=O)O)cc2ccccc12	-11.9%	inactive	
COc1cc(C[C@@]2(O)CO[C@@H](c3ccc(O[C@@H]4O[C@H](CO)[C@@H](O)[C@H](O)[C@H]4O)c(OC)c3)[C@H]2CO)ccc1O	-17%	inactive	
O=C(OC[C@@]1(O)CO[C@@H](O[C@H]2[C@H](Oc3ccc(O)cc3)O[C@H](CO)[C@@H](O)[C@@H]2O)[C@@H]1O)c1ccc(O)cc1	-19.1%	inactive	
C=CCC1=C[C@]2(OC)[C@H](C)[C@@H](c3ccc(OC)c(OC)c3)O[C@]2(OC)CC1=O	-3.57%	inactive	
COc1cc2ncnc(Nc3ccc(O)cc3)c2cc1OC	4.46%	inactive	
CC1(C)CCC[C@@]2(C)[C@H]1[C@H](O)C=C1COC(=O)[C@@]12O	-4.58%	inactive	
CC/C=C\CCO[C@@H]1O[C@H](CO[C@@H]2OC[C@H](O)[C@H](O)[C@H]2O)[C@@H](O)[C@H](O)[C@H]1O	-3.57%	inactive	
COc1cc([C@H]2OC[C@](O)(Cc3ccc(O[C@@H]4O[C@H](CO)[C@@H](O)[C@H](O)[C@H]4O)c(OC)c3)[C@@H]2CO)ccc1O	-1.53%	inactive	
NC(=O)[C@H](O[C@@H]1O[C@H](CO)[C@@H](O)[C@H](O)[C@H]1O)c1ccccc1	17.9%	inactive	
CC[C@@H]1[C@H]2CCCCN3C(=O)C[C@H]([C@@H]4[C@H]1OC(=O)[C@H]4C)[C@@H]23	-0.763%	inactive	
C=C1CCC2[C@](C)(CO)CCC[C@@]2(C)[C@@H]1CCC1=CCOC1=O (some centres undefined)	-7.14%	inactive	
